This is one part of a sample in which hits are shown more often than they occur.
DUSP3 inh: inhibitors of human VHR1 phosphatase (DUSP3) | P51452 | recombinant VHR phosphatase, colorimetric substrate read-out | inhibition, % at 20 µM | hit rate 0.7% among 50,000 | AID 1992; in the data active = inhibition above about 60%
Target sequence (P51452 whole entry, looked up): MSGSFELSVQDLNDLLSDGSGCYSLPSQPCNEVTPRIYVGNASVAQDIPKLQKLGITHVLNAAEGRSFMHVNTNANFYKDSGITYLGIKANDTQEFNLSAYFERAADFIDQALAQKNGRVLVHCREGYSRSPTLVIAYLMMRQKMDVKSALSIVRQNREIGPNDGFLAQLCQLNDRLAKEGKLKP
The depositor's hits bear a star.

SMILES	DUSP3 inh
O=C(CCCOc1ccc(Cl)cc1Cl)Nc1ccc([N+](=O)[O-])cc1Cl	-19
CCC(=O)N1c2ccccc2NC2=C(C(=O)CC(c3ccccc3)C2)C1c1ccc(OC)cc1 (stereo not given)	103*
COC(=O)c1c(-c2ccc(OC)cc2)csc1N	30
CN1C(=O)/C(=C\c2ccc([N+](=O)[O-])o2)SC1=S	-4
Cc1ccc([N+](=O)[O-])cc1NC(=S)NC(=O)c1ccc(Cl)cc1	-17
O=C(CN(c1ccc(Br)cc1)S(=O)(=O)c1ccccc1)NCCSc1nc2ccccc2s1	7
O=C1NC(=O)N(c2ccc(Cl)cc2)C(=O)/C1=C/c1ccc(F)cc1	-15
O=C(O/C(=C/c1nccn1Cc1ccccc1Cl)c1ccc(F)cc1)c1ccc(F)cc1	110*
CC(=O)c1ccc(NC(=O)c2ccc(OCC(C)C)cc2)cc1	3
Cc1ccc(COc2ccc3c(c2)oc(=O)c2ccccc23)cc1	-14
N#Cc1c(N)sc2c1CCN(Cc1ccccc1)C2	102*
CCOc1ccc(N2C(=O)NC(=O)/C(=C/c3ccc(-c4cccc(C(=O)O)c4)o3)C2=O)cc1	109
N#Cc1c(-c2ccccc2)cc(-c2ccccc2Cl)c(C#N)c1N	7
CCN1C(=O)/C(=C/c2cccn2C)C(=O)NC1=S	66*
CCN1C(=O)/C(=C/c2ccc(N3CCCC3)cc2)C(=O)NC1=S	33
O=C1C(=Cc2cccc(OCc3ccccc3)c2)C(=O)c2ccccc21	8
C=CCOc1ccc(/C=C2/C(=O)NC(=S)N(CC=C)C2=O)cc1OCC	12
COc1cc(/C=C2/C(=O)NC(=O)N(c3ccc(C(C)C)cc3)C2=O)cc(Br)c1O	16
COc1ccc(CNS(=O)(=O)c2ccccc2[N+](=O)[O-])cc1	-6
NC(=O)c1cc(NC(=O)c2ccc([N+](=O)[O-])cc2)ccc1Cl	-25
COc1ccc(OCC(=O)Nc2ccc3oc(-c4ccc(Cl)cc4Cl)nc3c2)cc1	-1
COC(=O)c1ccccc1NC(=O)c1cnn2c(C(F)(F)F)cc(-c3ccc(OC)c(OC)c3)nc12	-28
O=C(CSCc1cccc(Br)c1)NCc1ccco1	-15
COc1ccc(C2C3C(=O)N(c4ccccc4)C(=O)C3N3CCCN23)cc1 (stereo not given)	89*
O=C(Nc1cccc2ccccc12)C1CC2CCC1C2 (stereo not given)	0
SMILES	DUSP3 inh
Br/C(=C\c1ccccc1)C1Nc2cccc3cccc(c23)N1	-88
COc1ccc2c(c1OC)C(=O)OC2Nc1ccc(C(C)=O)cc1 (stereo not given)	-13
C=CCN1C(=O)/C(=C\c2ccc(OCc3ccc(F)cc3)c(OCC)c2)C(=O)NC1=S	75*
CCN1C(=O)/C(=C/c2cccc(OC(=O)c3ccccc3I)c2)SC1=S	6
O=C1CC(c2ccccc2)CC2=C1C(c1ccc(F)c(F)c1)Nc1ccccc1N2 (stereo not given)	104*
O=C(Nc1c(Cl)cccc1Cl)C1C2CC/C=C\CC/C=C/CCC21 (stereo not given)	112*
O=C1NN(c2ccc(Cl)c(Cl)c2)C(=O)/C1=C/c1ccc(Cl)c([N+](=O)[O-])c1	83*
COc1ccc(NC(=O)COc2c(C)cc(C)cc2C)cc1	-9
CCOC(=O)C1=NNC2C(=O)N(c3ccccc3C)C(=O)C12 (stereo not given)	-5
O=C(N/N=C/c1ccc(Br)cc1)C12CC3CCC(CC(C3)C1)C2	-21
COc1ccc(/C=C2\C(=O)N(c3cccc(C(=O)O)c3)N=C2C)cc1	3
O=C(CCN1C(=O)c2ccccc2C1=O)NCc1ccncc1	-18
Cc1ccc(N2C(=O)CC(=O)NC2=S)cc1	6
C(/C=C/c1ccco1)=N/N1CCN(c2ccccc2)CC1	41
Cc1ccc(/C=C2\SC(=S)N(Nc3ccccc3)C2=O)o1	2
COC(=O)c1ccccc1NC(=O)C(c1ccccc1)c1ccccc1	-8
O=C1NN(c2ccccc2)C(=O)/C1=C/c1ccc(-c2ccccc2)o1	111*
CCOc1ccc(N2Cc3ccccc3C2)cc1	-7
CCOC(=O)c1c(NC(=O)c2ccc(OC)c(OC)c2)sc(C(=O)N(CC)CC)c1C	-6
Cc1ccc(C)n1-c1ccc(SCC(=O)O)cc1	91*
CCCC1=NN2C(=N)/C(=C/c3ccc(-c4ccccc4C(=O)OC)o3)C(=O)N=C2S1	116*
Cc1cc(C)cc(-n2c(C)cc(C=C3SC(=S)NC3=O)c2C)c1	-5
Cc1ccc(N(CC(=O)NC2CCCC2)S(=O)(=O)c2ccccc2)cc1	1
COc1cccc(NC(=O)c2ccc(C(=O)Nc3cccc(OC)c3)nc2)c1	-58
CC(C)CNC(=O)CCCOc1ccc(Cl)cc1Cl	6
SMILES	DUSP3 inh
CCC1=NN2C(=N)/C(=C/c3ccc(-c4cccc([N+](=O)[O-])c4)o3)C(=O)N=C2S1	0
CCC(=O)N1c2ccc3ccccc3c2C2C=CCC2C1c1ccc(F)cc1 (stereo not given)	8
O=C(c1ccc(C#CC2(O)CCCCC2)cc1)N1CCN(c2ccc(F)cc2)CC1	7
CCC1=NN2C(=N)/C(=C/c3ccc(OCCOc4cccc(OC)c4)c(OC)c3)C(=O)N=C2S1	-11
CCOC(=O)c1cccc(NC(=O)c2ccc(Cl)cc2Cl)c1	-10
Cc1ccsc1C1CC(=O)NC(SCc2ccccc2)=C1C#N (stereo not given)	-3
Cc1cc(C)c(S(=O)(=O)NCCN2CCOCC2)c(C)c1	-19
CCOc1cc(/C=N/n2cnnc2)ccc1OCc1cccc2ccccc12	112*
Cc1cccc(N(CC(O)CN2C(=O)NC(C)(C)C2=O)S(=O)(=O)c2ccccc2)c1 (stereo not given)	-24
Cc1ccc(C)n1-c1ccc(C(=O)O)c(Cl)c1	47
Cc1ccc(-n2nc3cc(C)c(NC(=O)c4cc(Cl)ccc4Cl)cc3n2)cc1	-28
O=C1NC(=O)/C(=C\c2ccc(-c3cccc([N+](=O)[O-])c3)o2)S1	-2
CCOc1ccccc1NC(=O)c1c(NC(=O)c2cccc(F)c2)sc2c1CCC(C)C2 (stereo not given)	116*
CCOC(=O)C1=NNC(C(=O)c2ccccc2)C1c1ccc(OC)cc1 (stereo not given)	3
Cc1ccc(CCC(=O)Nc2ncc(Cc3ccc(Cl)cc3Cl)s2)o1	-21
Cc1ccc(C(=O)Nc2sc3c(c2C(=O)N2CCC(C(N)=O)CC2)CCCC3)cc1	37
O=[N+]([O-])c1ccc(CN2CCN(Cc3cc(Br)ccc3O)CC2)cc1	12
O=C(NCc1cccnc1)c1cc(-c2ccccc2)nc2ccccc12	4
NS(=O)(=O)c1ccc(-c2ccc(/C=C3\Sc4ccccc4C3=O)o2)cc1	102
Cc1cccc(COc2ccc3c(c2)oc(=O)c2ccccc23)c1	96*
Cc1ccc(-c2nc3ccccc3o2)cc1NC(=O)c1cccc(Cl)c1	-14
CSc1ccc(C2Nc3ccccc3NC3=C2C(=O)CC(c2ccc4c(c2)OCO4)C3)cc1 (stereo not given)	-13
CC(=O)c1c(C(C)=O)c(C)n(-c2ccccc2N)c1C	-41
Cc1ccc(C)n1-c1cc(C(=O)O)cc(C(=O)O)c1	26

Assay outcomes (PubChem)
